Laboratory results: PubChem BioAssay AID1159580 (chemical genetic matrix, 2015)
“And” between values parts separate entries of the source, which are not always exact repeats. Identical values can stand only once. Among all 5,500 compounds or so, about 2,000 (36%) were called active. Not shown: some 18% with an inconclusive outcome. Rule as the data show it: active = normalized growth mostly below about 0.91 (no sharp cut-off); inconclusive = no clear call, values can overlap the other calls; inactive = mostly above about 0.92. This is one part of the list.

Assay: chemical genetic growth profiling, strain panel (AID 1159580);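 also: tested at 20 µM; growth read once vehicle control cultures reached saturation at 30 °C; 1 = growth at the plate median or of vehicle wells; lower values mean less growth of the strain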
Conditions: S. cerevisiae deletion strains, growth OD

Measured: normalized growth

NCCSSCCN
inactive: locus YAL013W, strain DEP1, active compounds read low 1.01 | locus YAL021C, strain ccr4, active compounds read low 0.998 | locus YAL026C, strain drs2, active compounds read low 0.999 | locus YAL030W, strain snc1, active compounds read low 0.994 | locus YAL040C, strain CLN3, active compounds read low 1.02 | locus YBL061C, strain skt5, active compounds read low 0.997 | locus YBR009C, strain hhf1, active compounds read low 0.992 | locus YBR021W, strain FUR4, active compounds read low 1.01 | locus YBR023C, strain chs3, active compounds read low 0.991 | locus YBR171W, strain sec66, active compounds read low 0.988 | locus YBR229C, strain ROT2, active compounds read low 1 | locus YBR231C, strain swc5, active compounds read low 0.994 | locus YBR279W, strain paf1, active compounds read low 0.996 | locus YCL011C, strain gbp2, active compounds read low 1 | locus YCL016C, strain dcc1, active compounds read low 1 | locus YCL029C, strain bik1, active compounds read low 1.03 | locus YCL061C, strain MRC1 (second series), active compounds read low 1 | locus YCL069W, strain vba3, active compounds read low 0.997 | locus YCR088W, strain abp1, active compounds read low 0.991 | locus YDL005C, strain med2, active compounds read low 0.988 | locus YDL035C, strain GPR1, active compounds read low 1.01 | locus YDL040C, strain nat1, active compounds read low 0.996 | locus YDL074C, strain BRE1, active compounds read low 1.03 | locus YDL101C, strain DUN1, active compounds read low 1.03 | locus YDL134C, strain PPH21, active compounds read low 1.01 | locus YDL185W, strain tfp1, active compounds read low 1 | locus YDL192W, strain arf1, active compounds read low 1 | locus YDR001C, strain nth1, active compounds read low 0.992 | locus YDR069C, strain doa4, active compounds read low 0.983 | locus YDR101C, strain arx1, active compounds read low 1.01 | locus YDR137W, strain rgp1, active compounds read low 1.03 | locus YDR150W, strain NUM1, active compounds read low 1.01 | locus YDR159W, strain sac3, active compounds read low 1.01 | locus YDR162C, strain NBP2, active compounds read low 1.01 | locus YDR195W, strain ref2 0.975 | locus YDR297W, strain sur2, active compounds read low 1 | locus YDR318W, strain mcm21, active compounds read low 1.01 | locus YDR334W, strain swr1, active compounds read low 0.996 | locus YDR335W, strain msn5, active compounds read low 0.991 | locus YDR388W, active compounds read low 1.01 | locus YDR392W, strain spt3, active compounds read low 1.01 | locus YDR502C, strain sam2, active compounds read low 0.996 | locus YEL003W, strain gim4, active compounds read low 0.994 | locus YEL037C, strain rad23, active compounds read low 1 | locus YEL061C, strain CIN8 (second series), active compounds read low 0.989 | locus YEL061C, strain CIN8, active compounds read low 1 | locus YER002W, strain NOP16, active compounds read low 1.02 | locus YER015W, strain faa2, active compounds read low 1 | locus YER016W, strain bim1, active compounds read low 0.992 | locus YER110C, active compounds read low 1.01 | locus YER111C, strain swi4, active compounds read low 0.989 | locus YER155C, strain BEM2 (second series), active compounds read low 0.952 | locus YER155C, strain BEM2, active compounds read low 1.01 | locus YER167W, strain BCK2, active compounds read low 0.997 | locus YFR010W, strain ubp6, active compounds read low 0.994 | locus YGL078C, strain dbp3, active compounds read low 1 | locus YGL086W, strain mad1, active compounds read low 0.985 | locus YGL167C, strain pmr1, active compounds read low 0.993 | locus YGL173C, strain kem1, active compounds read low 0.99 | locus YGL227W, strain vid30, active compounds read low 0.99 | locus YGL240W, strain doc1, active compounds read low 0.978 | locus YGL248W, strain PDE1, active compounds read low 1 | locus YGL253W, strain hxk2, active compounds read low 0.995 | locus YGR078C, strain PAC10, active compounds read low 1.02 and 1 | locus YGR135W, strain pre9, active compounds read low 0.997 | locus YGR229C, strain SMI1, active compounds read low 0.982 | locus YGR252W, strain gcn5, active compounds read low 0.918 | locus YHR013C, strain ard1, active compounds read low 0.996 | locus YHR027C, strain rpn1, active compounds read low 0.997 | locus YHR030C, strain SLT2, active compounds read low 1 and 1.05 | locus YHR079C, strain IRE1 (second series), active compounds read low 1.02 | locus YHR079C, strain IRE1, active compounds read low 1.05 | locus YHR094C, strain hxt1, active compounds read low 1.01 | locus YHR129C, strain ARP1, active compounds read low 1.02 | locus YHR142W, strain chs7, active compounds read low 1.01 | locus YHR200W, strain rpn10, active compounds read low 1.01 | locus YIL066C, strain RNR3, active compounds read low 1.02 | locus YIL073C, strain SPO22, active compounds read low 1.02 | locus YIL125W, strain kgd1, active compounds read low 0.996 | locus YIR030C, strain dcg1, active compounds read low 1.01 | locus YJL092W, strain hpr5, active compounds read low 1 | locus YJL095W, strain BCK1 (second series), active compounds read low 0.989 | locus YJL095W, strain BCK1, active compounds read low 1.04 and 1.06 | locus YJL115W, strain asf1, active compounds read low 0.988 | locus YJL129C, strain trk1, active compounds read low 0.986 | locus YJL134W, strain LCB3, active compounds read low 1 | locus YJL154C, strain vps35, active compounds read low 0.993 | locus YJL164C, strain tpk1, active compounds read low 1.01 | locus YJL166W, strain qcr8, active compounds read low 0.989 | locus YJL168C, strain set2, active compounds read low 1.01 | locus YJL187C, strain SWE1 (second series), active compounds read low 1.03 | locus YJL187C, strain SWE1, active compounds read low 0.993 | locus YJR043C, strain POL32, active compounds read low 1.03 | locus YJR066W, strain TOR1, active compounds read low 0.918 | locus YJR075W, strain HOC1, active compounds read low 1.01
